According to PubChem BioAssay:
Calls of active or inactive are those of the source.

Tests used:
[1] = test system: Human papillomavirus type 1a protein E7 (residues 44-93); test: HPV1a E7 fragment binders on microarrays, primary screen, biochemical, small-molecule microarray, residues 44-93, 635 nm fluorescence (AID 1108); conditions: small-molecule microarray binding, fluorescence 635 nm; higher = more signal;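 note: E7 fragment applied at 1 µg/mL in TBST for 1 h at 4 C; score combines spot fluorescence with its signal to noise ratio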
[2] = modulators of HCV replicon luciferase signal, primary screen, HCV replication inhibitor project, Huh7 cells, luciferase reporter (AID 1109); conditions: 48 h, higher = more signal;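 note: huh7 hepatoma cells harbouring a luciferase neomycin HCV replicon reporter; luciferase luminescence as measure of HCV replicon replication; test concentration not given here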
[3] = biological target: Left-right determination factor 2 (Homo sapiens) (UniProt O00292); test: LEFTY2 binders on small-molecule microarrays, primary screen, biochemical, small-molecule microarray, 635 nm fluorescence scan (AID 1110); conditions: LEFTY2 binding, higher = more signal
Chain of Left-right determination factor 2 (Homo sapiens) (O00292 whole entry, looked up): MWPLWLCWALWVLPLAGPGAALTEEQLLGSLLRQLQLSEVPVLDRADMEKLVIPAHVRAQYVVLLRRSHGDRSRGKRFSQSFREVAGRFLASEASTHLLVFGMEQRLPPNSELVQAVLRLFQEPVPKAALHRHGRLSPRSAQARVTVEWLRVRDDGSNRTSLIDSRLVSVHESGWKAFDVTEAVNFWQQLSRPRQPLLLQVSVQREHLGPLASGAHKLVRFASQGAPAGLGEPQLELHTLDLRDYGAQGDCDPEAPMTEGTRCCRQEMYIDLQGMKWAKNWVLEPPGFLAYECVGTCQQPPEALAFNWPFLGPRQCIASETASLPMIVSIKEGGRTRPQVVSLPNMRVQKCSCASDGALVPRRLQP

[4] = biological target: Calmodulin-1 (Homo sapiens) (UniProt P0DP23); test: CALM1 binders on microarrays, EGTA buffer, profiling panel, biochemical, small-molecule microarray, Cy5-labelled CALM1 (AID 1111); conditions: Cy5-CALM1 binding fluorescence, higher = more signal;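 note: labelled calmodulin applied in Tris saline Tween buffer holding calcium plus EGTA and DTT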
[5] = biological target: Calmodulin-1 (Homo sapiens) (UniProt P0DP23); test: calcium-bound CALM1 binders on microarrays, profiling panel, artefact control for SMM control-protein annotation, biochemical, small-molecule microarray, Cy5-labelled CALM1, plus calcium (AID 1112); conditions: Cy5-CALM1 binding fluorescence, higher = more signal;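 note: score merges spot fluorescence with signal to noise from triplicate slides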
[6] = small-molecule microarray binders of probe aWnt5a, primary screen, biochemical, biotinylated probe, 635/667 nm fluorescence (AID 1113); conditions: higher = more signal;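 note: score merges 667 nm fluorescence intensity with signal-to-noise per printed feature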
[7] = small-molecule microarray binders of probe aShh, primary screen, biochemical, biotinylated probe, 635/667 nm fluorescence (AID 1114); conditions: higher = more signal;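 note: probe is biotin-labelled aShh protein from a stem cell growth factor screen; measures binding of labelled protein to compounds printed on the slide; score merges feature fluorescence at 667 nm with signal-to-noise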
[8] = small-molecule microarray binders of probe aNog, primary screen, biochemical, biotinylated probe, 635/667 nm fluorescence (AID 1115); conditions: higher = more signal;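 note: probe is biotinylated aNog protein used at 0.15 µg/mL for 1 h at 4 C; z-score combines 667 nm fluorescence of each spot with its signal to noise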
[9] = biological target: Torsin-1A-interacting protein 1 (Homo sapiens) (UniProt Q5JTV8); test: LAP1 binders from COS7 cell lysate, primary screen, small-molecule microarray, 635/667 nm fluorescence (AID 1116); conditions: COS7-hLAP1 lysate binding, 635 nm fluorescence, higher = more signal
Chain of Torsin-1A-interacting protein 1 (Homo sapiens) (Q5JTV8 whole entry, looked up): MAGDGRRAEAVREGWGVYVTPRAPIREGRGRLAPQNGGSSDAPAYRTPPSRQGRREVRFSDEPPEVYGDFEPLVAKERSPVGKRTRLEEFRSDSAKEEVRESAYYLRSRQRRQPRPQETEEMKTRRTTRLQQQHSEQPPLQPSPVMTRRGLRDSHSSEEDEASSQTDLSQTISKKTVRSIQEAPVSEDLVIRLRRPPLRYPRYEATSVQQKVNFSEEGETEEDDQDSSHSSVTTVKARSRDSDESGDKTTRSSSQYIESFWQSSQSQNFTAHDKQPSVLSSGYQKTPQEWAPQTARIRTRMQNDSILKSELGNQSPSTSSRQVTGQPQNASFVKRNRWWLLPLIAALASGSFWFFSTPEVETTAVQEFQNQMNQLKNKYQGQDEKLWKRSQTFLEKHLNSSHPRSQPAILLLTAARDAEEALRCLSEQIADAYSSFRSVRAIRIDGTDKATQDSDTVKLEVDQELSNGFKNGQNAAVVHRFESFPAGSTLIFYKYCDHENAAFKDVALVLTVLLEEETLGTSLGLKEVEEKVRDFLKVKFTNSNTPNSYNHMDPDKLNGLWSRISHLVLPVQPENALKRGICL

[10] = biological target: Alpha-bungarotoxin (Bungarus multicinctus) (UniProt P60615); test: alpha-bungarotoxin binders on microarray, profiling panel, artefact control for SMM control protein annotation, biochemical, small-molecule microarray, Alexa647 label, 635/667 nm fluorescence (AID 1117); conditions: alpha-BTX-A647 binding fluorescence, higher = more signal
Chain of Alpha-bungarotoxin (Bungarus multicinctus) (P60615 whole entry, looked up): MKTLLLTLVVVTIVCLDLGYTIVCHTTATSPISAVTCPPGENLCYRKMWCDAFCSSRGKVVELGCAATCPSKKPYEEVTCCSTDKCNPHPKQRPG

[11] = biological target: Albumin (Bos taurus) (UniProt P02769); test: bovine serum albumin binders on microarray, profiling panel, artefact control for SMM control protein annotation, biochemical, small-molecule microarray, Alexa647 label, 635/667 nm fluorescence (AID 1118); conditions: BSA-A647 binding, fluorescence 635 nm, higher = more signal;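 note: score merges 667 nm emission intensity and signal-to-noise per printed compound spot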
Chain of Albumin (Bos taurus) (P02769 whole entry, looked up): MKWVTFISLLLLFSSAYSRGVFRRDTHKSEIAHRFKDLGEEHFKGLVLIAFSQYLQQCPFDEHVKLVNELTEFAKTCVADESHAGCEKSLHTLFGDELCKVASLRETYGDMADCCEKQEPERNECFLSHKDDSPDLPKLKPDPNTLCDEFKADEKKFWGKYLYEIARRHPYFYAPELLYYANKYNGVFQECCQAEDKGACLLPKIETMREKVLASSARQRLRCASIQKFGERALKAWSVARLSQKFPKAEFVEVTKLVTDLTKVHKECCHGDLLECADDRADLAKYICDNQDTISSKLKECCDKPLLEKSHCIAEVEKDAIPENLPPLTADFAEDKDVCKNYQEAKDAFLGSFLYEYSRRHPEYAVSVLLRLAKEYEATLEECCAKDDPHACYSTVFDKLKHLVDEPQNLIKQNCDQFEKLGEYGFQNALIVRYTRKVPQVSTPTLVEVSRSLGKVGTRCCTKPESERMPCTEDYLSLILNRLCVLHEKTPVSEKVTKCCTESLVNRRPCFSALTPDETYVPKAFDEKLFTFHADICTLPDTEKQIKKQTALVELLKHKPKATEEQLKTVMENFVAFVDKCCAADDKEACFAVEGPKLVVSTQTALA

[12] = small-molecule microarray binders of probe aXIP, primary screen, biochemical, NeuroSMM set, 635/667 nm fluorescence (AID 1119); conditions: higher = more signal, called active from +8 up or from −8 down;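 note: probe is the protein aXip251-270 applied at 1 µg/mL to compound-printed slides; binding of probe to printed compounds measured as 667 nm fluorescence plus signal to noise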
[13] = small-molecule binders of probe aNOTCH3, primary screen, biochemical, small-molecule microarray, 635/667 nm fluorescence (AID 1120); conditions: higher = more signal;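 note: probe is a biotin-tagged antibody raised against NOTCH3 rather than NOTCH3 protein; score merges spot fluorescence near 667 nm with spot signal to noise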
[14] = small-molecule binders of probe aNOTCH2, primary screen, biochemical, small-molecule microarray, 635/667 nm fluorescence (AID 1121); conditions: higher = more signal;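 note: score merges feature fluorescence read at 667 nm with its signal to noise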
[15] = biological target: Carbonic anhydrase 2 (Homo sapiens) (UniProt P00918); test: CAII small-molecule binders, profiling panel, biochemical, small-molecule microarray, Alexa647-labelled CAII (AID 1122); conditions: CAII-A647 binding fluorescence, higher = more signal
[16] = COS7 lysate on small-molecule microarray, probe aHis, 635 nm (AID 1123); conditions: COS7 cell lysate, fluorescence, higher = more signal;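 note: z-score combines 667nm fluorescence intensity with signal-to-noise per printed compound spot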
[17] = compound binding in COS7 lysate, probe aLAP1, primary screen, cell lysate, small-molecule microarray (AID 1124); conditions: probe aLAP1, fluorescence, higher = more signal;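 note: lysate comes from COS7 cells expressing LAP1 and is applied at 0.3 µg/mL; score merges spot fluorescence near 667 nm with signal-to-noise over triplicate slides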
[18] = test system: Sam68 (KHDRBS1); test: Sam68 small-molecule binders, primary screen, biochemical, small-molecule microarray, 635 nm fluorescence (AID 1125); conditions: small-molecule microarray binding, higher = more signal;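 note: score merges 667 nm channel intensity with signal to noise over triplicate slides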
[19] = test system: Chordin-like protein 2 (CHRDL2); test: CHRDL2 small-molecule binders, primary screen, biochemical, small-molecule microarray, 635 nm fluorescence (AID 1126); conditions: small-molecule microarray binding, fluorescence 635 nm; higher = more signal;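 note: printed compound slides probed with Chrdl2 protein at 4 µg/mL for 1 h at 4 C; score merges 667 nm emission intensity with signal to noise over three replicate slides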
[20] = biological target: Concanavalin-A (Canavalia ensiformis) (UniProt P02866); test: ConA small-molecule binders, primary screen, artefact control for SMM control protein annotation, biochemical, small-molecule microarray, Alexa647 label, 635 nm (AID 1127); conditions: ConA-A647 binding fluorescence, higher = more signal;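 note: z combines 667 nm emission intensity with signal-to-noise across three replicate slides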
Chain of Concanavalin-A (Canavalia ensiformis) (P02866 whole entry, looked up): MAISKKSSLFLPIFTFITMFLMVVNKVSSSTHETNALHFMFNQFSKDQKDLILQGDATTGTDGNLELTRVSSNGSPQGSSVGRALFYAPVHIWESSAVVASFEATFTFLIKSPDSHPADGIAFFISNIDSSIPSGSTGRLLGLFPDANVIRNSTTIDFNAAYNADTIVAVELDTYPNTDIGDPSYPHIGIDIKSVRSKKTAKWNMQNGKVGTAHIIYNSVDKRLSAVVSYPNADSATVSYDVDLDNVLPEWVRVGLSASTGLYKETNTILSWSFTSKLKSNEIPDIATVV

Row | SMILES | composite z-score [1] | z-score [2] | composite z-score [3] | composite z-score [4] | composite z-score [5] | composite z-score [6] | composite z-score [7] | composite z-score [8] | composite z-score [9] | composite z-score [10] | composite z-score [11] | composite Z-score [12] | composite z-score [13] | composite z-score [14] | composite z-score [15] | composite z-score [16] | composite z-score [17] | composite z-score [18] | composite z-score [19] | composite z-score [20]
1 | CC(C)[Si]1(C(C)C)O[C@@H](c2ccccc2)c2cc(C3CC3)nc(-c3ccccc3)c21 | 0.503 | -0.587 | -0.953 | -0.0471 | -0.239 | -0.126 | -0.221 | -0.368 | -0.509 | 0.181 | 0.23 | -0.773 (inactive) | -0.16 | -0.102 | -0.169 | 0.423 | 0.202 | -0.308 | 0.324 | -0.77
2 | O=C1[C@H]2[C@H]3[C@H](O)[C@H](O)CC(=NOC[C@@H](O)COCc4ccco4)[C@H]3CC[C@H]2C(=O)N1C1CCCCC1 | -0.417 | -0.353 | 1.05 | -1.04 | -1.77 | -0.104 | -0.138 | -0.402 | -0.324 | -0.32 | -0.709 | -0.47 (inactive) | 0.0459 | -0.258 | -0.379 | -0.317 | -0.342 | 0.191 | 1.42 | -0.843
3 | CC(C)=NOCc1ccc(-c2cc(-c3ccccc3)no2)cc1 | -0.0501 | -0.115 | 0.384 | -0.555 | -0.498 | -0.0701 | -0.214 | -0.139 | 0.0444 | -0.0299 | -0.205 | -0.0363 (inactive) | -0.0984 | -0.169 | -0.145 | -0.676 | 0.0863 | 0.059 | 0.14 | 0.0293
4 | CCOC(=O)C1=CC[C@H]2C(=O)N(CC)C(=O)[C@@H]12 | 1.19 | -2.13 | 0.444 | -0.322 | -0.485 | -0.0236 | 0.329 | -0.0184 | 0.184 | 0.431 | 0.343 | 0.806 (inactive) | 0.0242 | -0.0866 | 0.522 | 1.01 | 0.111 | 1.09 | 0.363 | 0.65
5 | Cn1c(=O)n2n(c1=O)[C@H]1[C@H](O)[C@@H]3O[C@@H]3C(=NOC[C@@H](O)COCc3ccco3)[C@H]1CC2 | 0.499 | 0.481 | 0.83 | 0.132 | -0.844 | -0.216 | -0.468 | 0.964 | 0.314 | 0.318 | 0.125 | -0.383 (inactive) | 0.236 | -0.208 | -0.142 | 0.145 | -0.0856 | 0.373 | 0.535 | 0.59
6 | CCCNC(=O)[C@@H]1c2ccccc2C(=O)N(c2ccc(C)cn2)[C@H]1c1ccc(CO)cc1 | -1.05 | 0.0924 | -0.181 | -0.769 | -0.462 | -0.238 | -0.0155 | -0.434 | 0.185 | 0.4 | 0.206 | -0.207 (inactive) | -0.305 | -0.109 | 0.769 | -0.018 | -0.514 | -0.646 | -0.382 | -0.984
7 | CO[C@@H]1COC(=O)CC=C[C@@H](C)[C@H](OC)COC(=O)[C@H](COCc2ccccc2)NC(=O)CC=C[C@H]1C | -2.18 | -1.36 | 0.62 | -1.07 | -2.36 | -0.232 | -0.302 | -0.625 | 0.0597 | -0.486 | -1.39 | 0.0898 (inactive) | -0.0584 | -0.197 | -0.654 | -0.925 | -0.23 | -0.978 | 1.22 | -3.99
8 | COCCOC(=O)N1C(=O)[C@@]2(c3cc(C#CC4(O)CCCCCC4)ccc31)[C@H](c1ccc(OCCO)cc1)N1[C@H](c3ccccc3)[C@H](c3ccccc3)OC(=O)[C@H]1[C@@H]2C(=O)NC[C@H](O)c1ccccc1 | 1.44 | -2.32 | 0.358 | 1.28 | 0.311 | 0.0079 | -0.0289 | 0.385 | 1.26 | 2.17 | 0.203 | -0.317 (inactive) | 0.0039 | -0.115 | 0.367 | 1.71 | 0.288 | 1.29 | -0.0516 | 1.12
9 | COc1ccc([Si](C)(C)[C@@H]2[C@@H](CCO)O[C@]3(C(=O)N(Cc4ccc(NC(C)=O)cc4)c4ccccc43)[C@H]2C)cc1 | 1.43 | -5.21 | 0.621 | 1.07 | 0.521 | 0.0136 | 0.441 | 0.715 | 0.802 | 1.21 | 0.78 | 0.19 (inactive) | 0.217 | 0.0884 | 0.574 | 1.08 | 0.222 | 1.15 | 0.465 | 1.1
10 | CN1C(=O)[C@@]2(CCC(=O)OC(C)(C)C)N=C(c3ccc(OCCCO)cc3)O[C@H]2c2ccccc21 | 1.29 | -2.9 | -0.057 | 0.878 | -0.304 | -0.096 | 0.137 | -0.539 | 0.558 | 0.721 | 0.498 | -0.428 (inactive) | -0.0694 | -0.165 | 0.337 | 2.38 | 0.176 | 1.27 | 0.0811 | 1.09
